High-throughput results (PubChem)
EPAC2 antag = EPAC2 (human) antagonism | Q8WZA2 | EPAC2 GEF exchange of Rap1B-BODIPY-GDP, fluorescence | Potency, µM (top dose mostly 114 µM), inactives show at the top dose activity, negative = inhibition, usual class: inhibitors | hit rate 0.18% among 360,000 | AID 720708; note: % is set by controls: 0 for no effect and ±100 for the full control effect; nearly all actives have a fitted effect of over 45% in size
EPAC1 ag = activates human EPAC1 exchange factor; Potency, µM (highest dose often 154 µM), inactives show top-dose activation, hits mostly activators; hit rate 0.073% among 360,000; O95398; EPAC1 agonist qHTS, biochemical assay; response scale: 100% = response to 6.5 mM cAMP; AID 720707; note: nearly all actives have a fitted effect of over 60% in size
Target sequence (O95398 whole entry, looked up): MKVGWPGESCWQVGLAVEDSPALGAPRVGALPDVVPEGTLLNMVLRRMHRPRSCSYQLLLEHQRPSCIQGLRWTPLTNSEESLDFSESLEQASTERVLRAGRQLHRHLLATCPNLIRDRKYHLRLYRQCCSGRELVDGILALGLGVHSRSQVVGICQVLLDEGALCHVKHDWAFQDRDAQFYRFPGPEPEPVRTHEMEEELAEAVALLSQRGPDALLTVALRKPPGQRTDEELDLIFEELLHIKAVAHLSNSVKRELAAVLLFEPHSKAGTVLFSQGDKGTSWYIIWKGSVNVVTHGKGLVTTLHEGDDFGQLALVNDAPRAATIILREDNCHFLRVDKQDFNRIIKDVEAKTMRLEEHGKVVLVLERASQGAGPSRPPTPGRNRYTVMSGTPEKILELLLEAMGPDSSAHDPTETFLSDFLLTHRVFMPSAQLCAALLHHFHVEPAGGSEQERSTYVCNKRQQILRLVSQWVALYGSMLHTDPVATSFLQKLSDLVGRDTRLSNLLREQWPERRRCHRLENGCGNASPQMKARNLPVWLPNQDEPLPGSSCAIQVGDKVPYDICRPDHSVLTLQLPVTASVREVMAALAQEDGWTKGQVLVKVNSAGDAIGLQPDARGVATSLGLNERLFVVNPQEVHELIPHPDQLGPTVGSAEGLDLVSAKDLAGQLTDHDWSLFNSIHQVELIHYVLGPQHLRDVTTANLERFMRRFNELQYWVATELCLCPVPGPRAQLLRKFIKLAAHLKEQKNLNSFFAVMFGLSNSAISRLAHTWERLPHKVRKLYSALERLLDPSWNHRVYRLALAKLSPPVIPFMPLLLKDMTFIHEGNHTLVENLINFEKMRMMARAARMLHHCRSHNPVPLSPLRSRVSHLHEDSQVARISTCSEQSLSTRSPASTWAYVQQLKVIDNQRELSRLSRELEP
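Read-out is the fluorescence drop as BODIPY-GDP leaves Rap1B (480 nm excitation, 540 nm emission), recorded every 5 minutes over 30 minutes. Reactions held 100 nM EPAC1, 250 nM Rap1B–BODIPY-GDP and 50 uM GDP, with 6.5 mM cAMP setting full activation.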
USP1 inh = blocks the human USP1/UAF1 deubiquitinase complex. O94782. recombinant USP1/UAF1, Ub-Rhodamine cleavage fluorescence. Potency, µM (titrated, usually from 57.1 µM), for the others: at the top dose activity change, negative = inhibition, hits mostly inhibitors. hit rate 0.23% among 390,000; note: % is set by controls: 0 for no effect and ±100 for the full control effect; nearly all actives have a fitted effect of over 60% in size
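USP1/UAF1 complex (1 nM) preincubated 15 min at room temperature with compound, then Ub-Rho substrate (150 nM final) added. Kinetic fluorescence at 480/540 nm over 6 reads at 60 s intervals; 50 mM HEPES pH 7.8, 0.5 mM EDTA, 0.1 mg/ml BSA, 1 mM TCEP, 0.01% Tween-20.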
EPAC1 antagonist = blocks human EPAC1 exchange factor. O95398. hit rate 0.14% among 360,000. Potency, µM (series often up to 115 µM), without a hit: top-dose activity change, negative = inhibition, most hits filed as inhibitors. EPAC1 GEF assay, Rap1b-BODIPY-GDP exchange fluorescence;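 note: plate controls were vehicle for no effect and positive control for full effect; nearly all actives have a fitted effect of over 50% in size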
EPAC2 agonist = EPAC2 (human) agonism | Q8WZA2 | EPAC2 activation, biochemical qHTS; response scale: 100% = 6.5 mM cAMP response | Potency, µM (doses to about 154 µM), without a hit: at the top dose activation, most hits filed as activators | hit rate 0.079% among 360,000 | AID 720711; note: nearly all actives have a fitted effect of over 50% in size
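Nucleotide exchange monitored as fluorescence drop when BODIPY-GDP leaves Rap1B. Reaction: 100 nM EPAC2, 250 nM RAP1B-BODIPY-GDP, 50 uM GDP, room temperature, kinetic read over 30 min. Activity expressed relative to 6.5 mM cAMP.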
Numbers without * were called inactive; ? = inconclusive; . = no result given; [ ] = dose if it differs, or a comment. The list is not random: actives were taken first. Their share in the collection is about 0.49%. Calls come from the whole dose curve; as a rule, active = well fitted curve in the direction sought with a large enough effect; inconclusive = small, poorly fitted or top-dose-only effect, or another doubt; inactive = no such curve, though single readings can be large; an effect the other way counts as inactive or inconclusive. Potency is the fitted concentration of half-maximal effect.

SMILES	EPAC2 antag	EPAC1 ag	USP1 inh	EPAC1 antagonist	EPAC2 agonist
COc1ccccc1N(C(=O)CCl)c1cn(C(C)=O)c2ccccc12	?	4%	-6%	-2%	9%
CCC1CCCCN1C(=O)CSc1nc(-c2ccc(OC)cc2)cc(C(F)(F)F)n1 (stereo not given)	.	.	-34%	.	.
CC1(C(=O)NS(=O)(=O)c2cccc(F)c2)CCN1C(=O)C1(c2ccc(Cl)cc2)CCC1 (stereo not given)	?	-4%	.	-19%	3%
CC(/C=C1\SC(=S)N(NC(=O)c2ccc(C)cc2)C1=O)=C\c1ccccc1	-9%	-4%	-8%	-5%	10%
CC(C)(C)N1C(=O)Cc2c1nc(N)c1c(N)nc(N3CCCCC3CO)c(C#N)c21 (stereo not given)	-8%	-1%	?	56µM*	4%
O=C(NN=Cc1c(O)ccc2ccccc12)c1ccc2c(c1)OCO2	-4%	5%	-3%	-14%	7%
COc1cccc(C2Nc3c(F)cc(Br)cc3C3C=CCC32)c1OC (stereo not given)	-6%	-3%	-8%	-3%	-6%
O=C1CSC(c2ccccn2)N1c1ccc(Cl)c(Cl)c1 (stereo not given)	-3%	6%	-3%	-2%	-3%
CCOc1ccc(NC(=O)C2CCCN(c3nn4cc(-c5ccc(OC)cc5)nc4s3)C2)cc1 (stereo not given)	.	.	-13%	.	.
O=c1[nH][nH]c2c(N=Cc3ccccc3O)ccc(F)c12	4%	3%	28µM*	40µM*	-1%
COc1cc(NC(=O)c2cc3nc(-c4ccccc4)cc(-c4ccccc4)n3n2)cc(OC)c1OC	-15%	7%	-13%	56µM*	18%
O=C(NCCOc1ccc(F)cc1)c1ccccc1SCc1ccccc1	50µM*	16%	-12%	-7%	9%
CCOc1ccccc1NC(=O)c1cc(=O)c2ccc(C)cc2o1	.	.	10%	.	.
O=C(O)CCCNc1cc(N2CCN(C(=O)c3ccco3)CC2)c2noc3c2c1C(=O)c1ccccc1-3	15%	?	28µM*	36%	?
C=CCn1cc(/C=C/c2cc[n+](C)cc2)c2ccccc21	124%	?	32µM*	43%	100µM*
C=CCOc1ccc(C=NNc2ccc(S(=O)(=O)Nc3ccccc3C(=O)O)cc2[N+](=O)[O-])cc1OC	?	-6%	?	50µM*	1%
COc1ccc(OC)c(/C=c2\sc3nc(-c4cccs4)nn3c2=O)c1	205%	112µM*	32µM*	-4%	100µM*
Cc1ccsc1CN(Cc1ccco1)C(=O)c1ccc(Cl)cc1	.	.	-11%	.	.
Cc1cc(C)c(/C=C/c2onc(C)c2S(=O)(=O)N2CCC(C(=O)N3CCN(c4ccccc4)CC3)CC2)c(C)c1	.	.	-11%	.	.
COC(=O)C1(Cc2ccccc2)NC(c2ccc(F)cc2)C2C(=O)N(C)C(=O)C21 (stereo not given)	-2%	-8%	-13%	11%	7.9µM*
COc1ccccc1NC(=O)c1cnc(SCC(=O)N2CCOCC2)n(C)c1=O	.	.	7%	.	.
COc1ccc(/C=C2\C(=O)NC(=O)c3ccccc32)cc1OC	-11%	2%	1.8µM*	?	11%
COc1ccc(C=NNc2ccc(S(=O)(=O)Nc3ccccc3C(=O)O)cc2[N+](=O)[O-])c(OC)c1	-5%	3%	?	50µM*	1%
CCCOc1cc2c(C#N)c(N3CCCC3)nc(N)c2c(N)n1	8%	-5%	28µM*	-22%	21%
CC(C)=C1C(=O)NN(c2ccc(F)c(Cl)c2)C1=O	-3%	11%	-25%	-6%	4%
SMILES	EPAC2 antag	EPAC1 ag	USP1 inh	EPAC1 antagonist	EPAC2 agonist
Cc1ccc2c(c1)c(/C=C/c1cc[n+](C)cc1)c(C)n2C	2%	?	22µM*	6%	?
O=C(CSc1nccn1Cc1ccc(F)cc1)NCc1ccc(F)cc1	.	.	-10%	.	.
O=C(O)c1ccc(S(=O)(=O)/N=C2\C=C(Nc3ccccc3F)C(=O)c3ccccc32)cc1	?	5%	2.5µM*	22µM*	30%
COc1ccc(OC)c(/C=C2\Oc3cc(OCC(=O)N4CCC[C@H]4C(=O)O)ccc3C2=O)c1	-14%	-32%	-22%	1%	1%
Cc1ccc(NC(=O)/C(=C/C=C/c2ccccc2)NC(=O)c2ccccc2)cc1	-6%	-2%	-14%	4%	-15%
CSc1ccc(CNC(=O)CN2C(=O)C3CCCCN3c3ccc(C(=O)N4CCCC4)cc32)cc1 (stereo not given)	.	.	-5%	.	.
O=[N+]([O-])c1ccc(Sc2cccc[n+]2[O-])c2nonc12	56µM*	-20%	?	35µM*	-10%
CCN1C(=O)c2ccccc2S(=O)c2ccc(C(=O)N3CCN(c4ccc(F)cc4)CC3)cc21 (stereo not given)	.	.	-8%	.	.
CCOC(=O)/C(=C\c1ccc(N2CCC(c3ccccc3)=N2)cc1)C(C)=O	169%	?	28µM*	11%	100µM*
COc1ccc(N2CCN(C(=O)CCc3ccccc3OC)CC2)cc1	1%	-172%	-11%	89µM*	10%
CCN1C(=O)/C(=C/c2ccc(OCc3ccc(C(=O)O)cc3)c(Cl)c2)NC1=S	26%	4%	-27%	89µM*	11%
COc1ccccc1NC(=O)C(Cc1ccccc1)NS(=O)(=O)c1cccc2nsnc12 (stereo not given)	.	.	-3%	.	.
Cc1ccc(OCC(=O)Nc2ccc3nc(SCC(=O)N(C)c4ccccc4)sc3c2)cc1	.	.	-27%	.	.
COc1ccccc1CNc1ncnc2cc(Cl)ccc12	0%	-1%	-21%	6%	0%
COc1ccc(C2C(C(=O)c3cccs3)=C(O)C(=O)N2c2nnc(C)s2)cc1OC (stereo not given)	53%	8%	4µM*	12%	21%
CCc1cc(=O)oc2c(C)c3c(cc12)CN(CCc1ccccc1OC)CO3	.	.	-22%	.	.
CCN(CC)C(=O)Cn1c(C)c(/C=C/c2cc[n+](C)cc2)c2ccccc21	27%	18%	25µM*	5%	?
CCOC(=O)c1c(-c2ccc(Cl)cc2)csc1NC(=O)CNCc1ccco1	-9%	-3%	-21%	3%	14%
Cc1ccc(S(=O)(=O)C(CNC(=O)C(=O)NCCc2ccc(Cl)cc2)c2cccs2)cc1 (stereo not given)	.	.	-4%	.	.
CCc1ccc(NC(=O)CSc2nc3ncccc3[nH]2)cc1	.	.	-11%	.	.
CCCCNC(=O)C1CCC(Cn2c(=O)c3sccc3n(CC(=O)Nc3ccccc3)c2=O)CC1 (stereo not given)	.	.	-5%	.	.
COc1ccc(N(CC(=O)NCCc2ccc(C)cc2)S(=O)(=O)c2c(C)nn(C)c2C)cc1	.	.	-13%	.	.
